The nature of experiment [1]: qHTS for Inhibitors of Cell Surface uPA Generation: Validation Assay (AID 493164).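 Also: RAW 264.7 macrophage cells exposed to compound for 18 h.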 In a few lines: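 RAW 264.7, 4000 cells/well, o/n plating; cpd 7-pt 1:5 dilution 2.45 nM–38.3 uM final; 18 h, 37 C/5% CO2; ATP-Lite, 5 s luminescence exposure.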
The target in experiment [2] is Peptidyl-prolyl cis-trans isomerase NIMA-interacting 1 (Homo sapiens) (UniProt Q13526). Nature of the experiment: qHTS Validation Assay to Find Inhibitors of Pin1 (AID 504536; active = well fitted inhibition curve with a large enough effect in the polarisation, with a control signal flat, not every such curve was filed as active; the % refers to the polarisation; also: potency is read from the fitted curve at half-maximal effect). In a few lines: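 Fluorescence polarization competition: compounds (titration) displace HiFluor-488-labeled Pin1-1b peptide from Pin1 (0.3 uM final) in pH 7.5 HEPES buffer with DTT, 10 min at room temperature; %Activity normalized to no-enzyme wells, curves fitted.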
Peptidyl-prolyl cis-trans isomerase NIMA-interacting 1 (Homo sapiens), sequence (Q13526 whole entry, looked up): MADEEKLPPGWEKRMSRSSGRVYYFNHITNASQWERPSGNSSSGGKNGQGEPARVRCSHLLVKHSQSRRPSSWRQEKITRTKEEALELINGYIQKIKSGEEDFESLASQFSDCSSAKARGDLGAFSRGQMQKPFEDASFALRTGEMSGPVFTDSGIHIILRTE

In experiment [3] the target is Phosphoglycerate kinase, glycosomal (Trypanosoma brucei brucei) (UniProt P07378). Nature of the experiment: qHTS Validation Assay to Find Inhibitors of Phosphoglycerate Kinase (AID 504547). Also: potency is read from the fitted curve at half-maximal effect. In a few lines: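 Inhibition of the enzyme is judged by a Kinase-Glo Plus luminescent signal following a one-hour incubation at room temperature. Because 1,3-BPG is unstable, it is made in situ by GAPDH at 100nM final; no-PGK wells define the baseline.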
Phosphoglycerate kinase, glycosomal (Trypanosoma brucei brucei), sequence (P07378 whole entry, looked up): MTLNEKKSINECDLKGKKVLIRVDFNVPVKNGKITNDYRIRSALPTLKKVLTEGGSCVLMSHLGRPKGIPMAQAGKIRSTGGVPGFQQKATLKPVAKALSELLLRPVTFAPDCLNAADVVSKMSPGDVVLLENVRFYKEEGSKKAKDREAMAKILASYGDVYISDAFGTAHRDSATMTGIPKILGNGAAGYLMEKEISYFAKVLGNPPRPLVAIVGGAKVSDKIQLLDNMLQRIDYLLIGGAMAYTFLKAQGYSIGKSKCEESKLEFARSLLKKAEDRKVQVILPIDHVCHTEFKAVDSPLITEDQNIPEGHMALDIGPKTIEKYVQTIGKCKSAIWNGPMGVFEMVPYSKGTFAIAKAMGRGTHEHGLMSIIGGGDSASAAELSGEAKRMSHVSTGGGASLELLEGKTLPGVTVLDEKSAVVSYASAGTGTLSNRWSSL

In experiment [4] the target is phosphoglycerate mutase (Leishmania major) (UniProt Q4Q090). In words: qHTS Validation Assay to Find Inhibitors of Phosphoglycerate Mutase (AID 504548). Also: potency is read from the fitted curve at half-maximal effect. As to conditions: Potency: inhibition qHTS. In a few lines:
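Lm PGAM 1.25nM final; 100 mM TEA pH 7.6, 5 mM MgCl2, 0.01% Tween-20; 45 min RT; Kinase-GloPlus, 10 min; end-point luminescence. Enzyme-free wells as negative controls.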

Experiment [5] has as its target Ubiquitin carboxyl-terminal hydrolase 1 (Homo sapiens) (UniProt O94782). Nature of the experiment: Inhibitors of USP1/UAF1: Pilot qHTS (AID 504865). Also: nearly all actives have a fitted effect of over 35% in size. Also: potency is read from the fitted curve at half-maximal effect. The method in brief: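 Deubiquitinase activity followed as kinetic rhodamine fluorescence release from 150 nM Ub-Rho. 1 nM USP1/UAF1 with compound, after 15 min room-temperature preincubation, in HEPES pH 7.8 buffer containing TCEP, EDTA, BSA and Tween-20.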

A short description of experiment [6]: qHTS for Inhibitors of ATXN expression: Validation of Cytotoxic Assay (AID 588349).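 Also: cells exposed to compound for 72 hr.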 The method in brief:
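HEK293, compound dose series, 72 hr / 37 degrees C; viability via CellTiter Glo (intracellular ATP).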

Experiment [7] can be described thus: Validation screen for small molecules that induce DNA re-replication in SW480 colon adenocarcinoma cells (AID 504364). The method in brief: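 Cells are treated 48 hr with test compound, stained 40 min with Hoechst at 37 C, and scanned for nuclear fluorescence; compounds inducing re-replication increase nuclei with elevated intensity.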
Experiment [8] is described as follows: qHTS for Inhibitors of ATXN expression: Validation (AID 588378). Also: series mostly up to about 57 µM; nearly all actives have a fitted effect of over 75% in size. In a few lines: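 Luciferase luminescence (Bright-Glo) from an ATXN2-FFLuc HEK293 line after 24 h compound exposure at 37 °C, preceded by a CellTiter-Fluor fluorescence viability read. Serial dilutions of a reference ATXN2 inhibitor and a luciferase inhibitor served as controls.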
Experiment [9] concerns the target DNA dC->dU-editing enzyme APOBEC-3G (Homo sapiens) (UniProt Q9HC16). Nature of the experiment: qHTS for inhibitors of Vif-A3G interactions: Validation (AID 588379). Also: potency is read from the fitted curve at half-maximal effect. In a few lines: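 HeLa cells stably expressing Vif and A3G-eYFP, 700 cells/well, incubated overnight at 37 deg C, then exposed to compound overnight at 37 deg C. Inhibition of Vif-mediated degradation read as increased yellow fluorescence (Ex 488/Em 500-530) by laser-scanning cytometry.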

Inconclusive results are not listed. Active and inactive are the calls of the source. Unless noted, calls follow the shape of the dose curve; as a rule, active = well fitted curve in the direction sought with a large enough effect; inconclusive = small, poorly fitted or top-dose-only effect, or another doubt; inactive = no such curve, though single readings can be large; an effect the other way counts as inactive or inconclusive.

phosphoglycerate mutase (Leishmania major), sequence (Q4Q090 1-553): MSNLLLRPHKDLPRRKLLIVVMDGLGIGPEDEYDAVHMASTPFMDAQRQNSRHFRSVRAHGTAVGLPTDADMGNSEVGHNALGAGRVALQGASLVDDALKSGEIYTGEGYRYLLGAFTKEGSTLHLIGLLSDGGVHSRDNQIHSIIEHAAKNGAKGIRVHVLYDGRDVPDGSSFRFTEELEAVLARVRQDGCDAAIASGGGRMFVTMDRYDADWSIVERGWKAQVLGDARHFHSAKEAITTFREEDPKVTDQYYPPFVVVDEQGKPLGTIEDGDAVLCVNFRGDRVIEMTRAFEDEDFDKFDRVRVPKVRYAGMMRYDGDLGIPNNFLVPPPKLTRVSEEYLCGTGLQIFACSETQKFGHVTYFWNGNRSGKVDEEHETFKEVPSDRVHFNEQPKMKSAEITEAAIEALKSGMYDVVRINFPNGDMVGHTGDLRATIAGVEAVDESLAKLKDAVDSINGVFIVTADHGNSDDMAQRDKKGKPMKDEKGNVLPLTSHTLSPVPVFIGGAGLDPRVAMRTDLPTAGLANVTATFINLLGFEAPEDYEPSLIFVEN
Ubiquitin carboxyl-terminal hydrolase 1 (Homo sapiens), sequence (O94782 whole entry, looked up): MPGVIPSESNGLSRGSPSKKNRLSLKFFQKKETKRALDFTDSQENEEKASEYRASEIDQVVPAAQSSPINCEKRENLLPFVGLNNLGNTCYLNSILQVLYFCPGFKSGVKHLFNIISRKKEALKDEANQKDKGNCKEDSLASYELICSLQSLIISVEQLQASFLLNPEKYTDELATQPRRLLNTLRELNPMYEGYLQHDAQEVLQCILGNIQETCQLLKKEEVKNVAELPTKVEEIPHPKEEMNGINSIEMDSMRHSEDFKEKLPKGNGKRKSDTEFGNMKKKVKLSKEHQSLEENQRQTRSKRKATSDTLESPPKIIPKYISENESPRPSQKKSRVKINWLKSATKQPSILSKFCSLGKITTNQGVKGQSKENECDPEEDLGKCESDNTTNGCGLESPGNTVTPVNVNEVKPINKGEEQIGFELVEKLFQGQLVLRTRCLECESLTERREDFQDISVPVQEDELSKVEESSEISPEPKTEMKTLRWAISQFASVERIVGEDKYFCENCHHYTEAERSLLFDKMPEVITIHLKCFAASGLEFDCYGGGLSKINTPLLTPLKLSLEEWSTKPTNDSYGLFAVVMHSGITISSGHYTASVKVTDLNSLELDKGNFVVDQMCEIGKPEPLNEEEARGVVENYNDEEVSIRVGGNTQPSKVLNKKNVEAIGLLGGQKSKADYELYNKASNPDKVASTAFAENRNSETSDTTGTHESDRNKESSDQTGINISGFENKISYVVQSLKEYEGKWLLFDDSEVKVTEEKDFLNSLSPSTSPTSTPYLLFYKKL
DNA dC->dU-editing enzyme APOBEC-3G (Homo sapiens), sequence (Q9HC16 whole entry, looked up): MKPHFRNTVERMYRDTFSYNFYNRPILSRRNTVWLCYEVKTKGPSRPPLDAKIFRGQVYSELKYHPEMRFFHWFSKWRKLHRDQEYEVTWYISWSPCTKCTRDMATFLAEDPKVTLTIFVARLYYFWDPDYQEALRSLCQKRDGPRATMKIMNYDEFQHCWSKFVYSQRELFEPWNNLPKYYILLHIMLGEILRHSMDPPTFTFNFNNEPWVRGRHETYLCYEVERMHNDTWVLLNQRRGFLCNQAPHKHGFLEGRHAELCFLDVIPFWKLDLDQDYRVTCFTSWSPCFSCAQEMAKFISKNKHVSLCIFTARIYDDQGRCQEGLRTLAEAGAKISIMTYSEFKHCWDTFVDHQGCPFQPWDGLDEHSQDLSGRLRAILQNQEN

Regarding `N=c1ccn2c(n1)O[C@H]1[C@H](O)[C@@H](CO)O[C@H]12`, the outcome in [1] was inactive. For the same compound, the Potency entry in [2], in experiment [3], in experiment [4], in experiment [5] and in experiment [6] was “inactive” in each case.

Take `C=C[C@@H]1CN2CC[C@@H]1C[C@H]2[C@H](O)c1ccnc2ccc(OC)cc12`: the result in experiment [1] was inactive. For the same compound, the Potency result in experiment [7], in [2], in [3] and in experiment [4] was “inactive” throughout.

Consider `NC[C@H]1O[C@@H](n2cnc3c(N)ncnc32)[C@H](O)[C@@H]1O`, for which, in experiment [1], the compound was called inactive. For the same compound, the Potency entry in experiment [2], in [3], in [4], in [5], in [6] and in experiment [8] was “inactive” throughout.

Consider `Cc1ccc(O)c(N=Nc2ccccc2)n1`, for which the outcome in experiment [1] was inactive. Further, the Potency entry in [7] and in experiment [2] was “inactive” each time. For the same compound, the Potency in experiment [3] is 10.7 µM (active); in experiment [4], 10.7 µM (active); in experiment [9], 10.6 µM (active).

Regarding `C=CC(=O)c1ccc(CCCCCC)cc1`, the call in experiment [1] was inactive. The Potency result in experiment [2], in experiment [3], in experiment [4] and in experiment [6] was “inactive” in each case. Besides, the Potency in experiment [5] was 56.2 µM (active).

In the case of `CC(C)ON([C@@H](C(=O)NO)C(C)C)S(=O)(=O)c1ccc(-c2ccccc2)cc1`, the compound was classed as inactive in experiment [1]. The Potency result in experiment [2], in experiment [3] and in [4] was “inactive” in each case.

For `CC[C@@H](C)[C@H]1O[C@]2(CC[C@H]1C)C[C@@H]1C[C@@H](CC=C(C)[C@@H](O[C@H]3C[C@H](OC)[C@@H](O[C@H]4C[C@H](OC)[C@@H](O)[C@H](C)O4)[C@H](C)O3)[C@@H](C)C=CC=C3CO[C@@H]4[C@H](O)C(C)=C[C@@H](C(=O)O1)[C@]34O)O2`, in [1], the compound was called inactive. Also, the Potency entry in experiment [2], in experiment [3] and in [4] was “inactive” in each case.

For `OC[C@H]1O[C@@H](n2cnc3c(Nc4ccccc4)ncnc32)[C@H](O)[C@@H]1O`, the outcome in experiment [1] was inactive. The Potency result in experiment [2], in experiment [3], in experiment [4], in experiment [5], in experiment [6] and in experiment [8] was “inactive” throughout.

With `Nc1nc(Cl)nc2c1ncn2[C@@H]1O[C@H](CO)[C@@H](O)[C@H]1O`, the call in [1] was inactive. Besides, the Potency result in experiment [2], in experiment [3], in [4], in experiment [5] and in experiment [6] was “inactive” each time.

Take `COc1ccc2c(c1)CCC1C2CC[C@@]2(C)C1CC[C@@H]2NCCCCCCN1C(=O)CCC1=O` (some centres undefined): the result in experiment [1] was inactive. Besides, the Potency entry in experiment [2], in experiment [3], in experiment [4] and in experiment [5] was “inactive” throughout.

Consider `CNc1ncnc2c1ncn2[C@@H]1O[C@H](CO)[C@@H](O)[C@H]1O`, for which, in experiment [1], the compound was called inactive. For the same compound, the Potency result in experiment [2], in experiment [3], in [4], in [5] and in experiment [6] was “inactive” each time.

As to `Cc1cc(NC2CCCCC2)nc(-n2nc(C)cc2C)n1`, the call in [1] was inactive. In addition, the Potency entry in experiment [2], in experiment [3], in [4], in experiment [5] and in experiment [6] was “inactive” in each case.

Consider `CC(C)Cc1ccc([C@H](C)C(=O)O)cc1`, for which the outcome in [1] was inactive. In addition, the Potency entry in experiment [7], in [2], in experiment [3], in experiment [4], in experiment [5] and in experiment [6] was “inactive” each time.

In the case of `NC(=O)C1=CN(C2OC(COP(=O)(O)OP(=O)(O)OC[C@H]3O[C@@H](n4cnc5c(N)ncnc54)[C@H](OP(=O)(O)O)[C@@H]3O)C(O)C2O)C=CC1` (some centres undefined), the compound was classed as inactive in [1]. Besides, the Potency in experiment [2] was 5.36 µM (active). The Potency result in experiment [3], in experiment [4], in experiment [5], in [6] and in experiment [8] was “inactive” each time.

With `CC(=O)/C=C1\C(=O)N(C)c2ccccc21`, the outcome in experiment [1] was inactive. The Potency result in [2], in [3], in experiment [4] and in [5] was “inactive” throughout.

As to `CCNC(=O)[C@H]1O[C@@H](n2cnc3c(N)nc(NCCc4ccc(CCC(=O)O)cc4)nc32)[C@H](O)[C@@H]1O`, in [1], the compound was called inactive. For the same compound, the Potency entry in [2], in experiment [3], in experiment [4], in experiment [5] and in experiment [6] was “inactive” each time.

On to `C[N+]1(C)C2CC(OC(=O)[C@H](CO)c3ccccc3)CC1C1OC12` (some centres undefined), for which the outcome in experiment [1] was inactive. Besides, the Potency entry in experiment [2], in experiment [3], in experiment [4], in experiment [5] and in experiment [6] was “inactive” throughout.

For `OCC1O[C@H]([S-])[C@H](O)[C@@H](O)[C@@H]1O.[Au+]` (some centres undefined), in [1], the compound was classed as inactive. The Potency is 4.26 µM (active) in experiment [2] and 8.49 µM (active) in experiment [3]. Moreover, the Potency result in experiment [4] and in [5] was “inactive” throughout.
